Results taken from PubChem BioAssay (EPA / NIEHS).
Inconclusive results are not listed. Active and inactive are the calls of the source. How the source made its calls: active means hit-call score of the fitted dose curve at least 0.9, where 1 is the maximum; inconclusive means response in the unintended direction; inactive means score below 0.9.

Test: ATG_M_19_TRANS: Attagene TRANS-FACTORIAL HepG2 Assay for M19 Transcription Factor (Internal Marker) (AID 2282974)
Conditions: HepG2 Attagene TRANS-FACTORIAL M19 internal marker reporter
Method: ATG_TRANS is a cell-based, multiplexed-readout assay that uses HepG2, a human liver cell line, with measurements taken at 24 hours after chemical dosing in a 24-well plate.ATG_M_19_TRANS is one of 30 assay component(s) measured or calculated from the ATG_TRANS assay. It is designed to make measurements of mRNA induction, a form of inducible reporter, as detected with fluorescence intensity signals by Reverse transcription polymerase chain reaction (RT-PCR) and Capillary electrophoresis technology.Data from the assay component ATG_M_19_TRANS was analyzed into 1 assay endpoint. This assay endpoint, ATG_M_19_TRANS, was analyzed in the positive analysis fitting direction relative to DMSO as the negative control and baseline of activity. Using a type of inducible reporter, measures of mRNA for gain-of-signal activity can be used to understand the background control at the transcription factor-level as they relate to the gene . Furthermore, this assay endpoint can be referred to as a secondary readout, because this assay has produced multiple assay endpoints where this one serves a background control function. To generalize the intended target to other relatable targets, this assay endpoint is annotated to the background measurement intended target family, where the subfamily is internal marker.
Human liver HepG2 cells are transiently transfected with multiple reporter transcription units (MRTUs) in 6-well plates using FuGene 6 reagent (Roche; 3 ml FuGene/1 mg DNA). The MRTU constructs are regulated by a cis-regulating element (promoter). […] A major difference between the CIS and TRANS system is that in CIS activities of endogenous TFs are measured, whereas the TRANS assay evaluates changes in activities of exogenous, chimeric NR-Gal4 proteins. […] At the end of 24 hour incubation, total RNA was isolated using TriZol reagent (Invitrogen). The isolated RNA is then reverse-transcribed using oligo(dT) primer and Mo-MLV reverse transcriptase (Invitrogen) with DNAse I (Ambion) treatment for 30 min. The one-tenth of the produced cDNA was amplified by PCR using Taq DNA polymerase (Invitrogen) and two reporter sequence-specific primers. The PCR products were fluorescently labeled by primer extension with 6-arboxyfluorescein (6-FAM) 5'-labeled reporter sequence-specific primer (2 min at 95 C, 20 s at 68 C and 10 min at 72 C) and these products were digested with 5U of HpaI (New England Biolabs) for 2h at 37 C. The fragments were purified using Qiaquick PCR columns (Qiagen), analyzed on an ABI 3130xL genetic analyzer (Applied Biosystems) with peak positions identified by using a set of X-rhodamine (ROX)-labeled MapMarker1000 molecular weight standards (BioVentures). The raw capillary electrophoresis data was processed using Attagraph software (Attagene).

| Structure (SMILES) | outcome |
| --- | --- |
| Nc1ccnc(=O)[nH]1 | inactive |
| CCCCCC[C@@H](O)C/C=C\CCCCCCCC(=O)OCC(O)CO (stereo not given in full) | inactive |
| COC(C=C(C)CCC=C(C)C)OC | inactive |
| CO[Si](C)(C)OC | inactive |
| C=C(C)OC(C)=O | inactive |
| CCC(C)c1ccccc1 (stereo not given) | inactive |
| Nc1cccc(N)n1 | inactive |
| O=C(Nc1ccccc1)c1cc(Cl)ccc1O | inactive |
| Clc1cccnc1 | inactive |
| CC1=CCC2CC1C2(C)C (stereo not given) | inactive |
| CC(C)C(=O)OCCc1ccccc1 | inactive |
| CC(C)(O)Cc1ccccc1 | inactive |
| CCCCC(CC)COS(=O)(=O)O (stereo not given) | inactive |
| O=C(OCCc1ccccc1)c1ccccc1 | inactive |
| CC(=O)OCC=C(C)C | inactive |
| Nc1ccc(C(=O)OCCCOC(=O)c2ccc(N)cc2)cc1 | inactive |
| CC/C=C\C/C=C\C/C=C\CCCCCCCC(=O)OC | inactive |
| CC(=O)OC1CCCCC1C(C)(C)C (stereo not given) | inactive |
| CCCCCCC=O | inactive |
| CCCCCOC(=O)CCCCC | inactive |

| Structure (SMILES) | outcome |
| --- | --- |
| COC(OC)(C(=O)c1ccccc1)c1ccccc1 | inactive |
| O=C(OCc1ccccc1)c1ccc(O)cc1 | inactive |
| CC(C)c1cc(C(C)C)cc(C(C)C)c1 | inactive |
| C=C(C)C(=O)OCC(O)COc1ccc(C(C)(C)c2ccc(OCC(O)COC(=O)C(=C)C)cc2)cc1 (stereo not given) | inactive |
| C=C(C)C1CC=C(C)C(OC(C)=O)C1 (stereo not given) | inactive |
| CC(=O)OCc1ccccc1 | inactive |
| CCCCC1C(=O)N(c2ccccc2)N(c2ccccc2)C1=O | inactive |
| CC(=O)c1ccc(S(=O)(=O)NC(=O)NC2CCCCC2)cc1 | inactive |
| N#Cc1ccc(C(c2ccc(C#N)cc2)n2cncn2)cc1 | inactive |
| CCOC(=O)C1=NN(c2ccc(Cl)cc2Cl)C(C)(C(=O)OCC)C1 (stereo not given) | inactive |
| CCOC(=O)/C=C\C(=O)OCC | inactive |
| Cc1c(C(=O)c2c[nH]n(C)c2=O)ccc(S(C)(=O)=O)c1C1=NOCC1 | inactive |
| c1ccc2cnccc2c1 | inactive |
| C=CCOC(=O)c1ccc(C(=O)OCC=C)c(C(=O)OCC=C)c1 | inactive |
| CC(C)c1cccc(C(C)C)c1N | inactive |
| NC(=O)Nc1ccccc1 | inactive |
| C=Cc1ccc(OC(C)=O)cc1 | inactive |
| CC(=O)C(C)C | inactive |
| CC(C)COC(=O)CC(C(=O)OCC(C)C)S(=O)(=O)O (stereo not given) | inactive |
| CCN(CC)c1cccc(C)c1 | inactive |
